Assay outcomes (PubChem)
Pol iota inh = inhibitors of human DNA polymerase iota. Q9UNA4. Pol iota fluorescent replication assay, 10 min. Potency, µM (series often up to 115 µM), actives largely listed as inhibitors. 390,000 tested, 1% active. AID 588590
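Pol iota at 10 nM preincubated 15 min with compounds at room temperature; reaction started with fluorescent substrate, 50 nM final. Fluorescence read kinetically at 0 and 10 min; buffer-only wells as negative control.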
Pol kappa inh-1 = inhibitors of human DNA polymerase kappa; Q9UBT6; purified Pol kappa, fluorescent DNA synthesis assay, 10 min; Potency, µM (highest dose often 107 µM), most hits filed as inhibitors; 400,000 tested, 0.53% active; AID 588579
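Kinetic fluorescence screen: compound preincubated 15 min RT with 10 nM enzyme; 50 nM substrate (final) initiates; reads at 0/10 min.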
WRN inhibitor = blocks human WRN helicase; Q14191; WRN helicase unwinding, fluorescent forked duplex, kinetic; Potency, µM (series often up to 114 µM), most hits filed as inhibitors; 360,000 tested, 0.46% active; further: nearly all actives have a fitted effect of over 55% in size
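Kinetic red-fluorescence monitoring (525/598 nm) tracks WRN helicase activity after 100 nM fluorophore-quencher forked duplex and 2 mM ATP are added to 20 nM enzyme pretreated 15 min at room temperature with compound.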
FEN1 inh = blocks human flap endonuclease 1; Recombinant FEN1 flap cleavage, fluorescence, 15 min; Potency, µM (doses to about 114 µM), most hits filed as inhibitors; 390,000 tested, 0.35% active; AID 588795; further: nearly all actives have a fitted effect of over 65% in size
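Enzyme 10 nM, 15 min RT preincubation with compound; start with substrate 50 nM final; reads at 0 and 15 min; qHTS titration, four-parameter Hill fit.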
POLB inh = inhibitors of human DNA polymerase beta | Pol beta primer extension/strand displacement, fluorescence kinetic | 340,000 tested, 1.3% active | P06746 | Potency, µM (top dose mostly 114 µM), actives largely listed as inhibitors
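Curves were derived by four-parameter Hill fits of normalized qHTS data. The kinetic fluorescent primer-extension read was taken at 0 and 10 min after 50 nM substrate, following a 15 min room-temperature preincubation of 10 nM enzyme with compounds.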
Pol eta inh-1 = blocks human DNA polymerase eta activity; recombinant Pol eta, fluorescent DNA replication assay; Q9Y253; 390,000 tested, 1.2% active; Potency, µM (top dose mostly 114 µM), actives largely listed as inhibitors; AID 588591
Target sequence (Q9Y253 whole entry, looked up): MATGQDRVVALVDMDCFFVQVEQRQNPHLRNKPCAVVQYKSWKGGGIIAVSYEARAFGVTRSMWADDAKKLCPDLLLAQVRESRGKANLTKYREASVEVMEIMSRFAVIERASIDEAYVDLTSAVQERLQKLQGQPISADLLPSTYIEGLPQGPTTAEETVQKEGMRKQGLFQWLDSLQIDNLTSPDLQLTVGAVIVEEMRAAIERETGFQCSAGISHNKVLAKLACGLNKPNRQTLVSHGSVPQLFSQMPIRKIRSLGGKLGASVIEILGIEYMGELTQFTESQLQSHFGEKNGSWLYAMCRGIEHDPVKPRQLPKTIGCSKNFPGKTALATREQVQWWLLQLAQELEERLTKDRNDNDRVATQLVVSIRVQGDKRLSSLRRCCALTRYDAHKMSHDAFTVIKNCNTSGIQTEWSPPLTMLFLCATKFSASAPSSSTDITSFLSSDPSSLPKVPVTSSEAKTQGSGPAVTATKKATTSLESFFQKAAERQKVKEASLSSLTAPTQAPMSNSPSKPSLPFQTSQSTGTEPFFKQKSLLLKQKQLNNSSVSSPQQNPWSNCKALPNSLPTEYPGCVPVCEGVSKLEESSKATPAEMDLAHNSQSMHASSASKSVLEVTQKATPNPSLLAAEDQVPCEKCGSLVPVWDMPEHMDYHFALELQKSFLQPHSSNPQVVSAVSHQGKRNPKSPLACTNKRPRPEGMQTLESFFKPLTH
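Pol eta (10 nM) was preincubated with compounds for 15 min at room temperature, after which fluorescent replication substrate (50 nM final) was added to start the reaction. Fluorescence was read kinetically at 0 and 10 min.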
TbPGK inh = TbPGK inhibition, hit validation | 500 tested, 79% active | TbPGK coupled GAPDH assay, Kinase-Glo luminescence | AID 686980 | Potency, µM (titrated, usually from 57.5 µM), actives largely listed as inhibitors | shares compounds with Pol kappa inh-1; further: nearly all actives have a fitted effect of over 65% in size
POLI cherry-pick = Confirm cherry-picked inhibitors of human polymerase iota; shares compounds with Pol kappa inh-1; Pol iota primer extension, TAMRA/BHQ fluorescence; Potency, µM, usual class: inhibitors; 1,500 tested, 77% active; AID 720496
GALK inh confirm = galactokinase (human) inhibition, confirmation | AID 2015 | shares compounds with Pol eta inh-1 | 150 tested, 70% active | purified GALK, Kinase-Glo ATP depletion luminescence | Potency, µM (series often up to 115 µM), usual class: inhibitors
Redox cycling = redox cycling activity in phenol red-HRP assay. shares compounds with Pol eta inh-1. Phenol red-HRP H2O2 redox cycling, absorbance 600 nm. Potency, µM (top dose mostly 115 µM), usual class: inhibitors. 150 tested, 40% active
HEK293 tox = counter-screen for GALK inhibitors: HEK293 cell cytotoxicity; 170 tested, 10% active; HEK-293 viability, ATP luminescence (CellTiter-Glo), 24/48 h; shares compounds with Pol eta inh-1; Potency, µM (top dose mostly 46.1 µM), hits mostly inhibitors; AID 2547
Pol kappa inh-2 = confirmation of human DNA polymerase kappa inhibitors; shares compounds with Pol eta inh-1; purified Pol-kappa, fluorescent strand-displacement substrate; Potency, µM, hits mostly inhibitors; 920 tested, 76% active; AID 720501
Pol eta inh-2 = Pol eta (human) inhibition, cherry-pick confirmation; 2,600 tested, 64% active; Potency, µM, actives largely listed as inhibitors; Pol eta primer extension, TAMRA/BHQ fluorescence, 10 min; shares compounds with Pol eta inh-1; AID 720502
Each line names hits and unclear results; the compound was inactive in the other large screens (follow-up assays come after a bar, where shown). This is a sample that favours compounds with a hit; in the whole collection about 2.4% have one here. The call rests on the fitted dose curve; in most records, active means well fitted curve in the direction sought with a large enough effect; inconclusive means small, poorly fitted or top-dose-only effect, or another doubt; inactive means no such curve, though single readings can be large; an effect the other way counts as inactive or inconclusive.

CCOC(=O)CSc1nc2sc(C)c(C)c2c(=O)n1C	none
O=c1ccc2cc3ccoc3cc2o1	none
COc1cc(SC)ccc1C(=O)Nc1c(C)cccc1C	none
CCc1ccc(S(=O)(=O)/N=C2\C=C(Nc3cccc(C(=O)O)c3)C(=O)c3ccccc32)cc1	Pol iota inh 1.1µM, WRN inhibitor inconclusive, POLB inh inconclusive, Pol eta inh-1 22µM | POLI cherry-pick 75 | Pol eta inh-2 60
O=C(COC(=O)c1ccc(Br)o1)Nc1ncc([N+](=O)[O-])s1	Pol iota inh 22µM, Pol kappa inh-1 79µM, WRN inhibitor inconclusive, FEN1 inh inconclusive, Pol eta inh-1 3.2µM (no result: POLB inh) | POLI cherry-pick inconclusive | Pol kappa inh-2 11 | Pol eta inh-2 19
O/C=c1\ccc2cccc3nc(C(F)(F)F)nc1c23	Pol iota inh 0.891µM, Pol kappa inh-1 inconclusive, WRN inhibitor 79.4µM, FEN1 inh 79.4µM, POLB inh 3.16µM, Pol eta inh-1 25.1µM | POLI cherry-pick 67 | Pol kappa inh-2 inconclusive | Pol eta inh-2 47.8
O=C(NCc1ccccc1)c1ccc2c(=O)[nH]c3c(C(=O)NCC4CCCO4)sc(=S)n3c2c1 (stereo not drawn)	WRN inhibitor inconclusive, POLB inh inconclusive, Pol eta inh-1 inconclusive | Pol eta inh-2 inconclusive
O=C(CSc1nccc(=O)[nH]1)N1N=C2/C(=C/c3ccco3)CCCC2C1c1ccco1 (stereo not drawn)	Pol iota inh 45µM, Pol kappa inh-1 inconclusive, WRN inhibitor inconclusive, POLB inh 28µM, Pol eta inh-1 25µM | POLI cherry-pick 38 | Pol eta inh-2 30
O=C1C=C(O)CC(c2ccco2)C1 (stereo not drawn)	Pol iota inh 4.5µM, Pol kappa inh-1 inconclusive, WRN inhibitor inconclusive, FEN1 inh inconclusive, POLB inh 6.3µM, Pol eta inh-1 3.2µM | POLI cherry-pick 75 | Pol kappa inh-2 17 | Pol eta inh-2 30
CCCCn1c(N)c(N(CC(C)C)C(=O)c2ccc(C)o2)c(=O)[nH]c1=O	none (no result: POLB inh)
O=C(O)c1ccc(NC2=C/C(=N/S(=O)(=O)c3ccccc3)c3ccccc3C2=O)cc1	Pol iota inh inconclusive, WRN inhibitor inconclusive, FEN1 inh inconclusive, Pol eta inh-1 8.9µM | POLI cherry-pick 19 | GALK inh confirm inconclusive | Redox cycling 6µM | HEK293 tox 11µM | Pol eta inh-2 21
O=C(COC(=O)c1cccs1)NCc1ccco1	Pol iota inh 20µM, Pol kappa inh-1 inconclusive, WRN inhibitor inconclusive, POLB inh 20µM, Pol eta inh-1 14µM | POLI cherry-pick 75 | Pol eta inh-2 85
O=C(CCS(=O)(=O)c1ccc(Br)cc1)Nc1ccc(F)cc1F	none (no result: WRN inhibitor)
Cc1ccc(S(=O)(=O)N2[C@@H](c3ccc(C(C)(C)C)cc3)C(C(=O)O)=CC[C@H]2c2ccc(Cl)cc2)cc1	Pol iota inh inconclusive, Pol kappa inh-1 inconclusive, WRN inhibitor inconclusive, Pol eta inh-1 79µM (no result: POLB inh) | POLI cherry-pick inconclusive | Pol kappa inh-2 67 | Pol eta inh-2 inconclusive
O=C1C=CC(n2cc(F)c(=O)[nH]c2=O)O1 (stereo not drawn)	Pol eta inh-1 20µM (no result: Pol iota inh, Pol kappa inh-1, FEN1 inh, POLB inh) | TbPGK inh 18µM | Pol eta inh-2 inconclusive
O=C(NCc1cccc(CNC(=O)C(=O)NCc2ccco2)c1)C(=O)NCc1ccco1	Pol iota inh inconclusive, WRN inhibitor inconclusive, POLB inh 22µM, Pol eta inh-1 28µM | POLI cherry-pick 67 | Pol kappa inh-2 inconclusive | Pol eta inh-2 76
COc1cc(/C=C2/SC(=S)N(Cc3ccccc3)C2=O)ccc1OS(C)(=O)=O	none
CCC(=O)Nc1ccc(C(=O)N/N=C/c2ccc([N+](=O)[O-])cc2)cc1	POLB inh inconclusive
COC1=CC(=O)c2c(ccc3ncnc(N)c23)C1=O	Pol iota inh 4µM, FEN1 inh inconclusive, Pol eta inh-1 4.5µM (no result: POLB inh) | POLI cherry-pick 4.2 | Pol eta inh-2 8.5
CCc1cc(C(=O)/C=C/c2cc3c(cc2C)OCCO3)c(O)cc1O	none (no result: WRN inhibitor, POLB inh, Pol eta inh-1)
Cc1[nH][nH]c(=O)c1C(c1ccc(-c2ccccc2C(=O)O)o1)c1c(C)[nH][nH]c1=O	Pol iota inh 10µM, Pol kappa inh-1 inconclusive, POLB inh 10µM, Pol eta inh-1 11.2µM | POLI cherry-pick 47.4 | GALK inh confirm inactive | Redox cycling 6.68µM | HEK293 tox inactive | Pol eta inh-2 26.9
Cc1ccc(C)c(SCC(=O)OCC(=O)c2ccco2)c1	Pol iota inh 20µM, Pol kappa inh-1 inconclusive, WRN inhibitor inconclusive, FEN1 inh inconclusive, POLB inh 22.4µM, Pol eta inh-1 35.5µM | POLI cherry-pick inconclusive | Pol eta inh-2 inconclusive
COc1ccc(N2CCN(C(=O)c3cc4c(s3)-c3c(C)cccc3OC4)CC2)cc1	none (no result: WRN inhibitor)
CC(C)ON([C@@H](C(=O)NO)C(C)C)S(=O)(=O)c1ccc(-c2ccccc2)cc1	none (no result: Pol iota inh, WRN inhibitor, FEN1 inh, POLB inh, Pol eta inh-1)
Cc1ccccc1NS(=O)(=O)c1ccc2[nH]cc(C(=O)NCCc3ccccc3)c(=O)c2c1	Pol iota inh inconclusive, POLB inh 45µM, Pol eta inh-1 32µM (no result: WRN inhibitor) | POLI cherry-pick inconclusive | Pol eta inh-2 48
CC(C)CCOc1ccc(CC(=O)NO)cc1	none (no result: WRN inhibitor, POLB inh, Pol eta inh-1)
O=C(CSc1nc(=O)n2cc(Cl)ccc2n1)Nc1cccc2ccccc12	Pol iota inh inconclusive, Pol eta inh-1 inconclusive (no result: POLB inh)
